G9a inh – qHTS Assay for Inhibitors of Histone Lysine Methyltransferase G9a. Histone-lysine N-methyltransferase EHMT2 (Homo sapiens), Q96KQ7. G9a H3K9 monomethylation, AlphaScreen, 2 h. Potency, µM (titrated, usually from 102 µM), for inactives: top-dose activity, negative = inhibition, most hits filed as inhibitors. hit rate 8.8% among 350,000; further: on the % scale 0 is the no-effect control and ±100 the full control effect; nearly all actives have a fitted effect of over 75% in size
Target sequence (Q96KQ7 913-1193 limits assumed): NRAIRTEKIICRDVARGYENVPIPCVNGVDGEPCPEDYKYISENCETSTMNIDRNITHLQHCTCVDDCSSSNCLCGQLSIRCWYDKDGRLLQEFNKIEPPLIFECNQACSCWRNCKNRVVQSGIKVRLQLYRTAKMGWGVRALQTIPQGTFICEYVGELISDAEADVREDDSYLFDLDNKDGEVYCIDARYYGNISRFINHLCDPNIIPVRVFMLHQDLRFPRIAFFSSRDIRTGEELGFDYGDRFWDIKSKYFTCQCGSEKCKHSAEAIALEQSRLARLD
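Using a bead-based AlphaScreen, monomethylated H3K9 product from 2 h room-temperature reactions (G9a 20 nM, peptide 500 nM, SAM 20 uM) was detected with 0.5 ug/mL rabbit anti-H3K9me1 antibody.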
GLS inhibitor – qHTS for Inhibitors of Glutaminase (GLS); hit rate 0.21% among 410,000; Glutaminase kidney isoform, mitochondrial (Homo sapiens), O94925; Potency, µM (doses to about 45.5 µM), for inactives: top-dose activity change, negative = inhibition, usual class: inhibitors; GLS enzymatic activity, qHTS titration; further: on the % scale 0 is the no-effect control and ±100 the full control effect
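hKGA in 45 mM KH2PO4 pH 8.2, 0.02% Tween-20 with pin-transferred compounds; 1 mM L-glutamine (stock) plus glutamate oxidase/HRP/Amplex Red coupling added. Fluorescence read initially and after 30 min at RT.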
BAZ2B block – qHTS Assay for Inhibitors of BAZ2B | AlphaScreen BAZ2B-H3K14Ac peptide displacement | Potency, µM (titrated, usually from 114 µM), inactives show top-dose activity change, negative = inhibition, most hits filed as inhibitors | hit rate 4.4% among 360,000; further: on the % scale 0 is the no-effect control and ±100 the full control effect; nearly all actives have a fitted effect of over 60% in size
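AlphaScreen displacement of biotin-H3(5-23)K14Ac peptide (50 nM final) from BAZ2B (50 nM final) in PBS pH 7.4, 0.01% Tween-20; complex preformed 30 min RT, then compounds (top 110 uM) 30 min RT, beads 20 min dark.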
JMJD2A Tudor – qHTS Assay for Inhibitors of JMJD2A-Tudor Domain. Lysine-specific demethylase 4A (Homo sapiens), O75164. AlphaScreen JMJD2A-Tudor / H3K4me3 peptide binding. Potency, µM (titrated, usually from 114 µM), inactives show at the highest dose activity change, negative = inhibition, hits mostly inhibitors. hit rate 4.4% among 390,000. AID 504339, 2011; further: on the % scale 0 is the no-effect control and ±100 the full control effect; nearly all actives have a fitted effect of over 50% in size
HP1b chromo inh – HTS for Inhibitors of HP1-beta Chromodomain Interactions with Methylated Histone Tails; Chromobox protein homolog 1 (Homo sapiens), P83916; AID 540317, 2011; hit rate 0.56% among 390,000; Potency, µM (series often up to 114 µM), for inactives: top-dose activity change, negative = inhibition, usual class: inhibitors; AlphaScreen HP1-beta / biotin-H3K9me3 peptide binding; further: nearly all actives have a fitted effect of over 70% in size
Target sequence (P83916 whole entry, looked up): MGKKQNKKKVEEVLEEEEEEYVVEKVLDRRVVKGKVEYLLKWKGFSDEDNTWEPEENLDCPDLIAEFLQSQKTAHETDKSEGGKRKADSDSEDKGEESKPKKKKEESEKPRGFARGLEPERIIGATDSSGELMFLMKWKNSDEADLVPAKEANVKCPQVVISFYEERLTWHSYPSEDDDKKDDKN
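HP1-beta protein (50 nM final) preincubated 30 min at room temperature with biotinylated H3(1-18)K9me3 peptide (50 nM) in PBS pH 7.4, 0.01% Tween-20, then compound added for 30 min. AlphaScreen streptavidin donor/nickel chelate acceptor beads (10 ug/mL final), 30 min dark, luminescence read.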
The depositor's hits bear a star; u = inconclusive; x = no result shown; [ ] = remark or other dose. Hits are enriched below; roughly 10% of the tested compounds scored in any of these assays. The call rests on the fitted dose curve; in most records, active means well fitted curve in the direction sought with a large enough effect; inconclusive means small, poorly fitted or top-dose-only effect, or another doubt; inactive means no such curve, though single readings can be large; an effect the other way counts as inactive or inconclusive. Potency means the concentration at half of the fitted maximal effect.

SMILES	G9a inh	GLS inhibitor	BAZ2B block	JMJD2A Tudor	HP1b chromo inh
CC(=O)C1=C(O)C=C(c2ccco2)CC1c1ccco1 (stereo not given)	u	22%	56µM*	-31%	5%
CS(=O)(=O)N1CCN(c2ccc(NC(=O)c3ccc([N+](=O)[O-])o3)cc2)CC1	u	2%	0%	0%	65%
C[n+]1ccc(/C=C/c2ccc3ccccc3c2)cc1	7.1µM*	x	x	x	x
CCCOc1ccc(N2C(=O)C3ON(c4ccccc4)C(CCC)C3C2=O)cc1 (stereo not given)	40µM*	4%	-1%	7%[57.1 µM]	51%
CCCC(C)c1nnc(NC(=O)CN2C(=O)c3ccccc3C2=O)s1 (stereo not given)	7.9µM*	-15%	u	-3%	4%
CCCCCC(=O)Nc1nc(C)c(-c2csc(Nc3cc(Cl)ccc3OC)n2)s1	u	4%	u	u	u
Cc1noc(C)c1C(=O)OCC(=O)NCc1ccccc1	-2%	-4%	9%	-15%	-7%
O=C(NC1CC1)C1CCN(C2CCN(C(=O)c3ccc4cccc(F)c4n3)CC2)CC1	0%	-6%	5%	6%	34%
Oc1ccc(F)c2cccnc12	-4%[59 µM]	u	16µM*	10µM*	-18%
Nc1c(C(=O)N/N=C/c2ccccc2Cl)oc2nc(-c3ccccc3)cc(-c3ccco3)c12	20µM*	5%	-23%	-21%	30%
Cc1ccc(C(=O)CC(SCC(=O)O)c2ccc([N+](=O)[O-])cc2)cc1 (stereo not given)	25µM*	-2%	u	u	50µM*
CC1(C2(O)CCCCC2)NCCc2ccccc21 (stereo not given)	32µM*	-14%	35µM*	0.89µM*	71µM*
Oc1c(C=Nc2cccc3cccnc23)sc2ccccc12	u	x	-34%	x	x
CNC(=O)c1c(O)c2cccc3c2n(c1=O)CCC3	x	2%	6%	u	34%
OCCN1CCN(C(c2ccccc2Cl)c2sc3nc(-c4ccco4)nn3c2O)CC1 (stereo not given)	u	9%	-4%	-12%	27%
COc1ccc(OCCCC(=O)N2CCCc3ccccc32)cc1	4%[12.7 µM]	1%	9%	-5%	16%
CCOC(=O)c1c(-c2ccc(C)cc2)csc1NC(=O)c1cc(-c2ccc(OC)cc2)on1	6%[59 µM]	-1%	-2%	-11%	31%
CCOC(=O)c1cnc(SCC(=O)Nc2ccc(N3CCOCC3)cc2)nc1N	25µM*	x	3%	x	x
COc1ccc(N2CC(C)Cn3c2nc2c3c(=O)n(Cc3ccccc3)c(=O)n2C)c(OC)c1 (stereo not given)	6.3µM*	-6%	u	u	-25%
Cc1ccc(C(=O)N/C(=C\c2cn(C)c3ccccc23)C(=O)NCCN2CCOCC2)cc1	17%[0.0925 µM]	7%	-35%	-21%	18%
O=C(COC(=O)c1ccccn1)Nc1ccccc1OC(F)F	4%	1%	50µM*	56µM*	20%
O=C(Nc1nnc(C2CC2)s1)C1Cc2ccccc2CN1C(=O)c1ccco1 (stereo not given)	20µM*	0%	50µM*	u	u
CCCNC(=O)c1ccc(N2CCC3(CC2)CC(c2cccc(Br)c2)=NO3)c([N+](=O)[O-])c1	79µM*	-7%	u	-31%	21%
Cc1ccc2c(c1)NC(=O)C(CC(=O)NC1CCCCC1C)O2 (stereo not given)	45µM*	-7%	5%	2%	60%
CC1CC(C)CN(c2oc(-c3ccc(OCc4ccccc4Cl)cc3)nc2C#N)C1 (stereo not given)	x	x	x	1%[57.1 µM]	-10%[57 µM]
SMILES	G9a inh	GLS inhibitor	BAZ2B block	JMJD2A Tudor	HP1b chromo inh
O=C(NCc1cccnc1)NC1(C(F)(F)F)Oc2ccc(Cl)cc2O1 (stereo not given)	32µM*	6%	6%	-10%	41%
COc1cc(OC)c(OC)cc1/C=C1\CCC(C2CCCC2)C1=O (stereo not given)	u	-3%	25µM*	u	-3%
COC(=O)[C@H](CC(C)C)NC(=O)Cn1cnc2c(NCc3ccccc3)ncnc21	x	-12%	x	-4%	35%
COc1ccc(CC2=CC(=O)c3ccccc3C2=O)cc1	x	6%	14µM*	25µM*	13µM*
CC(=O)N1CCC(=NNS(=O)(=O)c2ccc(C)c([N+](=O)[O-])c2)CC1	11µM*	-6%	7%	-13%	31%
COc1ccc(C2c3[nH]c4ccccc4c3CCN2C(=O)c2cc3ncccn3n2)c(F)c1 (stereo not given)	20%[12.7 µM]	5%	32µM*	u	2%
CCCc1cc(=O)[nH]c(SCC(=O)NC2(C#N)CCCCC2)n1	-14%[59 µM]	-1%	2%	-10%	23%
CCOC(=O)c1c(NC(=S)Nc2ccccc2)sc2c1CCN(CC)C2	35µM*	7%	-35%	-1%	25%
CN(C)CCCNS(=O)(=O)c1ccc(N2CCN(Cc3ccc4c(c3)OCO4)CC2)c([N+](=O)[O-])c1	10µM*	6%	22µM*	5.6µM*	22µM*
O=C(COC(=O)CNC(=O)c1ccccc1)NC12CC3CC(CC(C3)C1)C2	x	-5%	x	x	x
O=C1CCCN1CCCNc1ncnc2c1[nH]c1ccc(Cl)cc12	-44%[59 µM]	3%	13%	-1%	25%
COc1ccccc1-c1nnc2sc(-c3cnccn3)nn12	u	u	-38%	50µM*	-2%
Nn1c(Cc2cccc3ccccc23)nnc1SC1CCOC1=O (stereo not given)	u	-16%	-37%	89µM*	37%
CC(=O)N1CCN(C(=O)c2ccc(NS(=O)(=O)c3ccc4[nH]c(=O)[nH]c4c3)cc2)CC1	5%	0%	-1%	-8%	28%
COc1ccc(C(=O)N2CCC3(CC2)CN(C(=O)Nc2cccc(C#N)c2)C3)cc1	-25%[12.7 µM]	x	x	x	x
O=C(O)CCc1ccc(-c2cccs2)n1CCc1ccccc1	x	0%	28µM*	u	34%
Cc1ccc(NC(=O)CCn2c(=O)c3cccn3c3ccccc32)c(Cl)c1	-26%[59 µM]	4%	-19%	-28%	26%
COc1ccc(OC)c(CN2CCN(S(=O)(=O)c3ccccc3)CC2)c1	-28%[59 µM]	3%	u	20µM*	u
CCCCCCn1c(/C=C/c2ccccc2)nc2ccccc21	165%[59 µM]	-1%	408%	185%	300%
CC(=O)N1c2ccc(S(=O)(=O)NCC3CCC(C(=O)NCCC(C)C)CC3)cc2CC1C (stereo not given)	9%[59 µM]	-25%	-1%	9%	39%
COCCN1Cc2cc3cc(C)ccc3nc2SC1=Nc1ccc(OC)cc1	45µM*	0%	-34%	-26%	28%
Cc1ccc(NC(=O)c2sc(N)nc2C)cc1	19%	11%	-4%	-13%	38%
O=C(CSc1nc2cc(S(=O)(=O)N3CCOCC3)ccc2o1)NC1CCCc2ccccc21 (stereo not given)	u	88%	-5%	50µM*	-36%

Screens deposited in PubChem BioAssay by National Center for Advancing Translational Sciences (NCATS).
